Reference: publication PMC5540273 (PLoS ONE, 2017)

Experiments:
Conditions in all cases: concentration: 1 μM, replicates: in singlicate; n = 1
[1] = test system: FYN
[2] = test system: GAK
[3] = test system: T1, GCN2(Kin.Dom.2,S808G)
T1 construct: gene EIF2AK4

[4] = test system: GRK1
[5] = test system: T2, GRK2
T2 construct: gene ADRBK1

[6] = test system: T3, GRK3
T3 construct: gene ADRBK2

[7] = test system: GRK4
[8] = test system: GRK7
[9] = test system: GSK3A
[10] = test system: GSK3B
[11] = test system: T4, HASPIN
T4 construct: gene GSG2

[12] = test system: HCK
[13] = test system: HIPK1
[14] = test system: HIPK2
[15] = test system: HIPK3
[16] = test system: HIPK4
[17] = test system: HPK1
[18] = test system: HUNK
[19] = test system: ICK
[20] = test system: IGF1R
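Also: KINOMEscan kinase panel screen.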

Row | Compound | %Inh [1] [%] | %Inh [2] [%] | %Inh [3] [%] | %Inh [4] [%] | %Inh [5] [%] | %Inh [6] [%] | %Inh [7] [%] | %Inh [8] [%] | %Inh [9] [%] | %Inh [10] [%] | %Inh [11] [%] | %Inh [12] [%] | %Inh [13] [%] | %Inh [14] [%] | %Inh [15] [%] | %Inh [16] [%] | %Inh [17] [%] | %Inh [18] [%] | %Inh [19] [%] | %Inh [20] [%]
1 | COc1cc(Nc2ncc3c(C)nc(-c4cc5ccccc5[nH]4)n3n2)cc(OC)c1OC [GW869516] | 30 | 34 | 88 | 0 | 0 | 0 | 19 | 0 | 0 | 0 | 0 | 16 | 79 | 0 | 0 | 17 | 2 | 0 | 0 | 0
2 | CN(C)S(=O)(=O)c1cc(-c2ccc3nccc(-c4cccc(S(N)(=O)=O)c4)c3c2)cnc1N [GSK1669921] | 28 | 28 | 0 | 5 | 0 | 0 | 12 | 8 | 0 | 3 | 71 | 0 | 49 | 36 | 44 | 48 | 41 | 0 | 44 | 0
3 | Cl.Cl.NCC(C(=O)Nc1cc(Br)c(-c2ccnc3[nH]ccc23)s1)c1ccccc1 (stereo not shown) [GSK1269851] | 30 | 83 | 0 | 56 | 13 | 62 | 86 | 13 | 0 | 7 | 97.6 | 29 | 48 | 0 | 55 | 81 | 41 | 0 | 33 | 16
4 | CN1CCN(Cc2cccc(-c3ccc4c(Nc5ccc(Oc6ccccc6)cc5)ccnc4c3)c2)CC1 [GW578342] | 83 | 3 | 0 | 1 | 2 | 37 | 0 | 0 | 16 | 0 | 17 | 95.1 | 0 | 2 | 0 | 0 | 25 | 11 | 0 | 5
5 | COc1cc(Nc2nccc(-c3c(-c4cccc(NC(=O)c5c(F)cccc5F)c4)nn4ccccc34)n2)cc(OC)c1OC [GSK323521] | 23 | 28 | 29 | 13 | 0 | 0 | 16 | 0 | 0 | 23 | 0 | 0 | 12 | 0 | 16 | 14 | 50 | 24 | 0 | 32
6 | O=C(NC1CCN(c2ccnc(Nc3ccc(F)cc3)n2)C1)c1cc2ccccc2s1 (stereo not shown) [GSK1379716] | 26 | 13 | 7 | 3 | 14 | 33 | 0 | 0 | 0 | 20 | 12 | 0 | 0 | 0 | 8 | 0 | 54 | 10 | 0 | 13
7 | COc1cccc(NC(=O)NC2CCN(c3ccnc(Nc4cc(OC)c(OC)c(OC)c4)n3)C2)c1 (stereo not shown) [GSK1379763] | 42 | 31 | 4 | 0 | 0 | 15 | 0 | 0 | 0 | 45 | 0 | 0 | 0 | 0 | 85 | 0 | 76 | 0 | 18 | 0
8 | CC(C)(C)c1ccc2nccc(Nc3cccc(O)c3)c2c1 [GW856795] | 71 | 62 | 15 | 9 | 39 | 0 | 16 | 17 | 0 | 9 | 27 | 60 | 18 | 50 | 0 | 0 | 37 | 0 | 24 | 0
